Where a name gives a salt, the structure may show the parent alone.
Columns and labels:
Conditions in all cases: incubation time: 27 h, anaerobic, 37 °C;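 for the amine columns active = adjusted P below 0.05 in both replicates with a change the same way and a mean fold change under 0.8 or over 1.25; inactive = the rest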
[1] = tested on: Clostridium sporogenes DSM 1664; test: growth (OD595) fold change vs plate DMSO controls (fold change (ratio)); higher = more growth
Outline: (§1)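 The measure reported is growth, taken as fold change against the median of DMSO controls on the same plate. Anaerobic mGAM cultures in 96-well plates (27 h, 37 °C) were read at 595 nm, blank-subtracted, corrected for compound background using 20 µM compound solutions in water, and multiplied by a calibration factor of 5 to give OD. Any fold change above 1.5 became NA, and 2 biological replicates were averaged.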

Escherichia coli IAI1 [2] = test: as above
Outline: as §1

[3] = tested on: Klebsiella aerogenes DSM 30053; test: as above
Outline: as §1

[4] = tested on: Klebsiella aerogenes DSM 30053; test: fold change of Histamine concentration vs plate DMSO controls (fold change (ratio)); higher = more amine produced, active = hit call of the paper (significant change in both replicates, either direction)
Outline: (§2)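 Amine values are fold changes relative to DMSO-only wells on the same plate. They derive from 27 h, 37 °C anaerobic mGAM cultures of four gut bacterial strains in 80 µL wells, dosed at 20 µM final, or 50 µM final for sweeteners. Extraction of the whole culture, LC–triple-quadrupole MS in dynamic MRM mode, external calibration curves and within-batch drift correction were used, with 2 biological replicates averaged.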

[5] = tested on: Clostridium sporogenes DSM 1664; test: fold change of Tryptamine concentration vs plate DMSO controls (fold change (ratio)); higher = more amine produced, active = hit call of the paper (significant change in both replicates, either direction)
Outline: as §2

[6] = tested on: Ruminococcus gnavus DSM 108212; test: as above
Outline: as §2

Escherichia coli IAI1 [7] = test: fold change of Putrescine concentration vs plate DMSO controls (fold change (ratio)); higher = more amine produced, active = hit call of the paper (significant change in both replicates, either direction)
Outline: as §2

[8] = tested on: Klebsiella aerogenes DSM 30053; test: as above
Outline: as §2

Escherichia coli IAI1 [9] = test: fold change of Cadaverine concentration vs plate DMSO controls (fold change (ratio)); higher = more amine produced, active = hit call of the paper (significant change in both replicates, either direction)
Outline: as §2

[10] = tested on: Klebsiella aerogenes DSM 30053; test: as above
Outline: as §2

[11] = tested on: Ruminococcus gnavus DSM 108212; test: fold change of 2-Phenylethylamine concentration vs plate DMSO controls (fold change (ratio)); higher = more amine produced, active = hit call of the paper (significant change in both replicates, either direction)
Outline: as §2

[12] = tested on: Ruminococcus gnavus DSM 108212; test: growth (OD595) fold change vs plate DMSO controls (fold change (ratio)); higher = more growth
Outline: as §1

Compound | growth [1] | growth (Escherichia coli IAI1 [2]) | growth [3] | fold change of Histamine concentration [4] | fold change of Tryptamine concentration [5] | fold change of Tryptamine concentration [6] | fold change of Putrescine concentration (Escherichia coli IAI1 [7]) | fold change of Putrescine concentration [8] | fold change of Cadaverine concentration (Escherichia coli IAI1 [9]) | fold change of Cadaverine concentration [10] | fold change of 2-Phenylethylamine concentration [11] | growth [12]
Nc1ncn(C2OC(CO)C(O)C2O)c(=O)n1 (stereo unspecified) [Azacytidine-5] (20 µM) | 1.02 | 0.811 | 0.974 | 1.03 (inactive) | 0.953 (inactive) | 0.881 (inactive) | 0.794 (inactive) | 1.01 (inactive) | 1.72 (active) | 0.985 (inactive) | 0.935 (inactive) | –
O=C(O)[C@H]1/C(=C/CO)O[C@@H]2CC(=O)N21 [Clavulanate potassium salt] (20 µM) | 0.883 | 1.01 | 0.977 | 1.02 (inactive) | 1.01 (inactive) | 0.997 (inactive) | 0.96 (inactive) | 1 (inactive) | 1.05 (inactive) | 0.998 (inactive) | 1.02 (inactive) | –
C[C@]12CC[C@@H]3c4ccc(O)cc4C[C@@H](CCCCCCCCC[S+]([O-])CCCC(F)(F)C(F)(F)F)[C@H]3[C@@H]1CC[C@@H]2O (stereo partly specified) [Fulvestrant] (20 µM) | 1.25 | 1.06 | 1.03 | 0.97 (inactive) | 0.98 (inactive) | 1.2 (inactive) | 0.954 (inactive) | 0.979 (inactive) | 0.974 (inactive) | 1.02 (inactive) | 1.21 (inactive) | 1.13
CCCCCCCCNC(C)C(O)c1ccc(SC(C)C)cc1 (stereo unspecified) [Suloctidil] (20 µM) | 1.12 | 1.08 | 1.06 | 0.987 (inactive) | 0.983 (inactive) | 0.729 (active) | 1.03 (inactive) | 0.977 (inactive) | 0.983 (inactive) | 0.996 (inactive) | 0.785 (active) | –
CC/C=C(\C(=O)N[C@@H]1C(=O)N2C(C(=O)OCOC(=O)C(C)(C)C)=C(COC(N)=O)CS[C@H]12)c1csc(N)n1 [Cefcapene pivoxil hydrochloride monohydrate] (20 µM) | 0.716 | 0.786 | 1.07 | 0.95 (inactive) | 1.1 (inactive) | 1.02 (inactive) | 0.961 (inactive) | 0.964 (inactive) | 1.06 (inactive) | 1.03 (inactive) | 1.01 (inactive) | –
NC(=O)c1cc[n+](CC2=C(C(=O)O)N3C(=O)[C@@H](NC(=O)C(c4ccccc4)S(=O)(=O)[O-])[C@H]3SC2)cc1 (stereo partly specified) [Cefsulodin Sodium Salt Hydrate] (20 µM) | 0.555 | 1.04 | 1.02 | 1.03 (inactive) | 0.838 (inactive) | 0.779 (inactive) | 1.06 (inactive) | 0.997 (inactive) | 1.1 (inactive) | 0.992 (inactive) | 0.836 (inactive) | –
CS(=O)(=O)Nc1ccc([N+](=O)[O-])cc1Oc1ccccc1 [Nimesulide] (20 µM) | 1.01 | 0.991 | 1.03 | 1.07 (inactive) | 0.973 (inactive) | 0.972 (inactive) | 1.01 (inactive) | 1.01 (inactive) | 1 (inactive) | 0.991 (inactive) | 0.905 (inactive) | –
C#C[C@]1(O)CC[C@H]2[C@@H]3CCC4=CCCC[C@@H]4[C@H]3CC[C@@]21C [Lynestrenol] (20 µM) | 0.94 | 1.17 | 1.02 | 1.06 (inactive) | 0.947 (inactive) | 0.985 (inactive) | 1.13 (inactive) | 1.02 (inactive) | 0.997 (inactive) | 0.989 (inactive) | 1.01 (inactive) | –
Cc1ncc([N+](=O)[O-])n1CC(O)CCl (stereo unspecified) [Ornidazole] (20 µM) | 0.007 | 0.984 | 1.04 | 0.885 (inactive) | 0.00845 (active) | 0.0747 (active) | 0.976 (inactive) | 0.986 (inactive) | 0.962 (inactive) | 1.02 (inactive) | 0.0499 (active) | 0.0518
Nc1nc2[nH]cc(CCc3ccc(C(=O)N[C@@H](CCC(=O)O)C(=O)O)cc3)c2c(=O)[nH]1 [Pemetrexed disodium] (20 µM) | 1.11 | 1.25 | 0.529 | 0.471 (inactive) | 1.04 (inactive) | 0.788 (inactive) | 1.07 (inactive) | 0.577 (inactive) | 0.876 (inactive) | 0.663 (inactive) | 0.811 (inactive) | –
Cc1cc(NS(=O)(=O)c2ccc(N)cc2)no1 [Sulfamethoxazole] (20 µM) | 1.01 | 1.11 | 1.06 | 1.12 (inactive) | 0.999 (inactive) | 1.01 (inactive) | 1.13 (inactive) | 1.03 (inactive) | 0.911 (inactive) | 1 (inactive) | 0.978 (inactive) | 0.913
C[C@@H]1CN(c2c(F)c(N)c3c(=O)c(C(=O)O)cn(C4CC4)c3c2F)C[C@H](C)N1 [Sparfloxacin] (20 µM) | 0.0221 | 0.0499 | 0.286 | 0.286 (active) | 0.0593 (active) | 0.763 (active) | 0.942 (inactive) | 1.16 (inactive) | 0.264 (active) | 0.973 (inactive) | 0.829 (inactive) | –
O=C(O)CSCC(=O)NC1CCSC1=O (stereo unspecified) [Erdosteine] (20 µM) | 1.04 | 1.07 | 1.03 | 0.984 (inactive) | 0.962 (inactive) | 1.01 (inactive) | 0.971 (inactive) | 1 (inactive) | 0.993 (inactive) | 0.993 (inactive) | 0.988 (inactive) | 1.04
Cc1cnc(C(=O)O)c[n+]1[O-] [Acipimox] (20 µM) | 1.05 | 0.996 | 1.27 | 0.874 (inactive) | 0.952 (inactive) | 1 (inactive) | 1.01 (inactive) | 0.998 (inactive) | 1.03 (inactive) | 1.03 (inactive) | 1.03 (inactive) | 0.959
O=C(O)c1cccnc1Nc1cccc(C(F)(F)F)c1 [Niflumic acid] (20 µM) | 0.913 | 1.08 | 0.996 | 1.05 (inactive) | 1.04 (inactive) | 1.02 (inactive) | 1.08 (inactive) | 1.01 (inactive) | 0.996 (inactive) | 0.993 (inactive) | 0.988 (inactive) | 1.32
C=CC1=C(C(=O)O)N2C(=O)[C@@H](NC(=O)/C(=N\OCC(=O)O)c3csc(N)n3)[C@H]2SC1 [Cefixime] (20 µM) | 0.286 | 0.0263 | 1.12 | 0.931 (inactive) | 0.826 (inactive) | 0.964 (inactive) | 0.484 (active) | 1.03 (inactive) | 2.08 (active) | 1.05 (inactive) | 0.932 (inactive) | –
CN1CCN(c2c(F)cc3c(=O)c(C(=O)O)cn(CCF)c3c2F)CC1 [Fleroxacin] (20 µM) | 0 | 0 | 0 | 0.153 (active) | 0.0453 (active) | 1.08 (inactive) | 0.785 (inactive) | 0.902 (inactive) | 0.26 (active) | 0.961 (inactive) | 1.15 (inactive) | 0
C[C@H]1COc2c(N3CCN(C)CC3)c(F)cc3c(=O)c(C(=O)O)cn1c23 [Levofloxacin] (20 µM) | 0.012 | 0.012 | 0.11 | 0.107 (active) | 0.0435 (active) | 0.755 (active) | 0.521 (active) | 0.657 (active) | 0.226 (active) | 0.953 (inactive) | 0.823 (inactive) | –
CC(C)Cc1ccc([C@H](C)C(=O)O)cc1 [(S,+) Ibuprofen] (20 µM) | – | 0.797 | 1.16 | 0.925 (inactive) | – | 1.06 (inactive) | 0.854 (inactive) | 1.03 (inactive) | 1.06 (inactive) | 1.04 (inactive) | 1.11 (inactive) | 0.974
COc1c(N2C[C@@H]3CCCN[C@@H]3C2)c(F)cc2c(=O)c(C(=O)O)cn(C3CC3)c12 [Moxifloxacin] (20 µM) | – | 0.0497 | 0.193 | 0.256 (active) | – | 0.205 (active) | 0.828 (inactive) | 0.915 (inactive) | 0.236 (active) | 0.982 (inactive) | 0.215 (active) | 0.00485
Nc1ccn([C@@H]2CS[C@H](CO)O2)c(=O)n1 [Lamivudine] (20 µM) | – | 0.995 | 0.992 | 1.06 (inactive) | – | 1.02 (inactive) | 1.02 (inactive) | 1.03 (inactive) | 1.02 (inactive) | 0.99 (inactive) | 1.02 (inactive) | 0.831
CC1COc2c(N3CCN(C)CC3)c(F)cc3c(=O)c(C(=O)O)cn1c23 (stereo unspecified) [Ofloxacin] (20 µM) | 0.0346 | 0.0388 | 0.256 | 0.09 (active) | 0.0354 (active) | 0.997 (inactive) | 0.809 (inactive) | 0.653 (active) | 0.187 (active) | 0.961 (inactive) | 1.06 (inactive) | –
Cc1cnc(NC(=O)C2=C(O)c3ccccc3S(=O)(=O)N2C)s1 [Meloxicam] (20 µM) | – | 0.997 | 0.98 | 1.03 (inactive) | – | 1.02 (inactive) | 1.04 (inactive) | 0.995 (inactive) | 0.959 (inactive) | 0.996 (inactive) | 1.03 (inactive) | 0.801
